# In PubChem BioAssay (Tox21):
# Values joined by “and” are separate entries in the source; they are usually repeats but may differ in a detail not shown here. Equal entries are not always repeated. Inconclusive results are not listed. A call without a number means that no potency is given here. Some compounds were tested as several samples or in several runs, with calls that do not always agree. Active and inactive are the calls of the source. Unless noted, calls come from the whole dose curve; as a rule, active = well fitted curve in the direction sought with a large enough effect in the repeat runs; inconclusive = weak or mixed curves; inactive = no such curve, though single readings can be large; an effect the other way counts as inactive or inconclusive.
# What was measured:
# [1] = qHTS assay to test for compound auto fluorescence at 460 nm (blue) in HEK293 cell free culture (AID 720681); conditions: cell-free medium, autofluorescence 405/460 nm (blue); series mostly up to 91.3 µM
# Summary of the method: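 Test compounds were pinned into cell-free culture medium (DMEM with 10% FBS) and fluorescence was read directly at Ex/Em 405/460 nm. Signals were expressed as fluorescence equivalents of triamterene, with DMSO vehicle as control.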
# [2] = qHTS assay to test for compound auto fluorescence at 535 nm (green) in HEK293 cell free culture (AID 720682); conditions: cell-free medium, green autofluorescence 485/535 nm, stronger effect = higher value; series mostly up to 91.3 µM
# Summary of the method: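 DMEM + 10% FBS, cell-free; cpd or DMSO pinned in; Ex485/Em535 read; output as fluorescein-equivalent signal.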
# [3] = qHTS assay to test for compound auto fluorescence at 590 nm (red) in HepG2 cell free culture (AID 720684); conditions: cell-free medium autofluorescence, red 540/590 nm; series mostly up to 91.3 µM
# Summary of the method: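 Ex 540 / Em 590 nm read of compound in cell-free MEM (10% FBS). Rose Bengal sodium reference.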
# [4] = qHTS assay to test for compound auto fluorescence at 460 nm (blue) in HepG2 cell free culture (AID 720685); conditions: Cell-free culture medium, blue autofluorescence 405/460 nm; series mostly up to 91.3 µM
# Summary of the method: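 Cell-free plates of MEM plus 10% FBS received 23 nL compound or DMSO vehicle; blue-channel (405/460 nm) intensity scored against triamterene as reference fluorophore.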
# [5] = qHTS assay to test for compound auto fluorescence at 460 nm (blue) in HepG2 cells (AID 720687); conditions: autofluorescence 405/460 nm, 1 h; series mostly up to 91.3 µM
# Summary of the method: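 Cells (2,000/well in MEM with 10% FBS) attached overnight at 37 C, then were exposed to compound or DMSO for 1 hr at 37 C, 5% CO2. Fluorescence read at Ex/Em 405/460 nm, expressed as triamterene-equivalent signal.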
# [6] = molecular target: Glucocorticoid receptor (Homo sapiens) (UniProt P04150); assay: qHTS assay to identify small molecule agonists of the glucocorticoid receptor (GR) signaling pathway (AID 720691; active = well fitted activation curve with a large enough effect in the signal ratio in the repeat runs, not every such curve was filed as active; the % refers to the signal ratio); conditions: GR-bla HeLa, beta-lactamase reporter ratio, 18 h; series mostly up to 62.4 µM
# Chain of Glucocorticoid receptor (Homo sapiens) (P04150 whole entry, looked up): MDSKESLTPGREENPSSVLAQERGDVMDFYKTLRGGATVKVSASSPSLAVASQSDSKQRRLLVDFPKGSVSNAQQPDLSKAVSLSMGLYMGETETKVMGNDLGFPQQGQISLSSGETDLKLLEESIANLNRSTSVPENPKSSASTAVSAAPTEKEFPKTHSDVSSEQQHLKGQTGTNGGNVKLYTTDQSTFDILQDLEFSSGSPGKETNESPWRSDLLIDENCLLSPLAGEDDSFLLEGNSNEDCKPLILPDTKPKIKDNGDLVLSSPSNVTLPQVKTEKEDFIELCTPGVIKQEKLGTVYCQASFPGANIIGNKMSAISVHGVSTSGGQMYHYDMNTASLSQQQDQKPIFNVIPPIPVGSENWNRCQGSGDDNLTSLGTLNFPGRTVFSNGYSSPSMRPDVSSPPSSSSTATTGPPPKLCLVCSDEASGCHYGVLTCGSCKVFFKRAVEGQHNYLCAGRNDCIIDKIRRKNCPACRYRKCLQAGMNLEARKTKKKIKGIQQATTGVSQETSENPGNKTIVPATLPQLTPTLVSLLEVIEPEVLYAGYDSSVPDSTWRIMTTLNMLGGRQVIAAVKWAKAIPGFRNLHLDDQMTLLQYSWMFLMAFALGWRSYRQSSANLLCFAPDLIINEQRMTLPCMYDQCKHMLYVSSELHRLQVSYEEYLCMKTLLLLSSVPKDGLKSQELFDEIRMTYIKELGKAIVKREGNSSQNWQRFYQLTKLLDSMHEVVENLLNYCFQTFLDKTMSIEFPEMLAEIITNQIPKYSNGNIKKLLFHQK
# Summary of the method: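 Steps: seed GR-bla HeLa cells, incubate 4 h at 37 C/5% CO2; pin-transfer DMSO-dissolved compounds; incubate 18 h at 37 C; add LiveBLAzer B/G FRET substrate; after 2 h at room temperature, measure fluorescence.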
# [7] = molecular target: Glucocorticoid receptor (Homo sapiens) (UniProt P04150); assay: qHTS assay to identify small molecule antagonists of the glucocorticoid receptor (GR) signaling pathway (AID 720692; active = well fitted inhibition curve with a large enough effect in the signal ratio in the repeat runs, not every such curve was filed as active; the % refers to the signal ratio; note: potency is the fitted concentration of half-maximal effect); conditions: GR-bla HeLa, beta-lactamase FRET ratio, dexamethasone-stimulated, 18 h; series mostly up to 58.5 µM
# Summary of the method: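 Antagonism was scored as loss of dexamethasone-driven (5 nM final) reporter signal in HeLa cells bearing a glucocorticoid response element–beta-lactamase construct, after 18 h compound exposure at 37 C and 2 h FRET substrate loading.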
# [8] = qHTS assay for identifying genotoxic compounds that show differential cytotoxicity against isogenic chicken DT40 cell lines with known DNA damage response pathways - wild type cell line (AID 743012); conditions: DT40 wild type chicken cells viability, CellTiter-Glo, 40 h; series mostly up to 68.4 µM; note: nearly all actives have a fitted effect of over 60% in size; note: potency is the fitted concentration of half-maximal effect
# Summary of the method: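 Cytotoxicity in repair-proficient parental chicken DT40 cells serves as the comparator for Rad54/Ku70- and Rev3-deficient lines. Cells were exposed to compounds for 40 h at 37 C/5% CO2, and ATP-based luminescence (CellTiter-Glo) measured viability.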
# [9] = qHTS assay for identifying genotoxic compounds that show differential cytotoxicity against isogenic chicken DT40 cell lines with known DNA damage response pathways - Rev3 mutant cell line (AID 743014); conditions: chicken DT40 Rev3-/- viability, CellTiter-Glo, 40 h; series mostly up to 68.4 µM; note: nearly all actives have a fitted effect of over 55% in size; note: potency is the fitted concentration of half-maximal effect
# [10] = qHTS assay to identify small molecule antagonists of the androgen receptor (AR) signaling pathway - cell viability counter screen (AID 743033; note: nearly all actives have a fitted effect of over 45% in size; note: potency is the fitted concentration of half-maximal effect); conditions: AR-bla HEK293 viability, CellTiter-Glo luminescence, 16 h; series mostly up to 58.5 µM
# [11] = qHTS assay to identify small molecule antagonists of the androgen receptor (AR) signaling pathway using the MDA cell line - cell viability counter screen (AID 743041; note: nearly all actives have a fitted effect of over 45% in size; note: potency is the fitted concentration of half-maximal effect); conditions: MDA-kb2 viability, CellTiter-Fluor, 16 h, cells co-treated with R1881 androgen agonist; series mostly up to 70.3 µM
# Summary of the method: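 In this qHTS counter assay, fluorescence intensity after CellTiter-Fluor addition indicated viability of MDA-kb2 AR-luc cells given compounds and R1881 for 16 h at 37C.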
# [12] = qHTS assay to identify small molecule antagonists of the glucocorticoid receptor (GR) signaling pathway - cell viability counter screen (AID 720693); conditions: GR-bla HeLa viability, CellTiter-Glo luminescence, 18 h, with 5 nM dexamethasone present; series mostly up to 58.5 µM; note: nearly all actives have a fitted effect of over 55% in size; note: potency is the fitted concentration of half-maximal effect
# [13] = qHTS assay for identifying genotoxic compounds that show differential cytotoxicity against isogenic chicken DT40 cell lines with known DNA damage response pathways - Rad54/Ku70 mutant cell line (AID 743015); conditions: DT40 Rad54/Ku70 mutant viability, CellTiter-Glo, 40 h; series mostly up to 66.8 µM; note: nearly all actives have a fitted effect of over 60% in size; note: potency is the fitted concentration of half-maximal effect
# [14] = qHTS assay to test for compound auto fluorescence at 535 nm (green) in HepG2 cell free culture (AID 720686); conditions: Cell-free medium, green autofluorescence 485/535 nm; series mostly up to 91.3 µM
# [15] = qHTS assay to test for compound auto fluorescence at 590 nm (red) in HEK293 cell free culture (AID 720683); conditions: cell-free medium autofluorescence, Ex540/Em590 red; series mostly up to 91.3 µM
# Summary of the method: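 Tox21 10K library compounds were pinned into cell-free DMEM with 10% FBS and fluorescence was read at excitation 540 nm. Activity is expressed as Rose Bengal sodium equivalency.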
# [16] = molecular target: Androgen receptor (Homo sapiens) (UniProt P10275); assay: qHTS assay to identify small molecule agonists of the androgen receptor (AR) signaling pathway using the MDA cell line (AID 743040; note: nearly all actives have a fitted effect of over 20% in size); conditions: MDA-kb2 AR-luc cells, MMTV luciferase, 16 h, stronger effect = higher value; series mostly up to 70.3 µM
# Chain of Androgen receptor (Homo sapiens) (P10275 whole entry, looked up): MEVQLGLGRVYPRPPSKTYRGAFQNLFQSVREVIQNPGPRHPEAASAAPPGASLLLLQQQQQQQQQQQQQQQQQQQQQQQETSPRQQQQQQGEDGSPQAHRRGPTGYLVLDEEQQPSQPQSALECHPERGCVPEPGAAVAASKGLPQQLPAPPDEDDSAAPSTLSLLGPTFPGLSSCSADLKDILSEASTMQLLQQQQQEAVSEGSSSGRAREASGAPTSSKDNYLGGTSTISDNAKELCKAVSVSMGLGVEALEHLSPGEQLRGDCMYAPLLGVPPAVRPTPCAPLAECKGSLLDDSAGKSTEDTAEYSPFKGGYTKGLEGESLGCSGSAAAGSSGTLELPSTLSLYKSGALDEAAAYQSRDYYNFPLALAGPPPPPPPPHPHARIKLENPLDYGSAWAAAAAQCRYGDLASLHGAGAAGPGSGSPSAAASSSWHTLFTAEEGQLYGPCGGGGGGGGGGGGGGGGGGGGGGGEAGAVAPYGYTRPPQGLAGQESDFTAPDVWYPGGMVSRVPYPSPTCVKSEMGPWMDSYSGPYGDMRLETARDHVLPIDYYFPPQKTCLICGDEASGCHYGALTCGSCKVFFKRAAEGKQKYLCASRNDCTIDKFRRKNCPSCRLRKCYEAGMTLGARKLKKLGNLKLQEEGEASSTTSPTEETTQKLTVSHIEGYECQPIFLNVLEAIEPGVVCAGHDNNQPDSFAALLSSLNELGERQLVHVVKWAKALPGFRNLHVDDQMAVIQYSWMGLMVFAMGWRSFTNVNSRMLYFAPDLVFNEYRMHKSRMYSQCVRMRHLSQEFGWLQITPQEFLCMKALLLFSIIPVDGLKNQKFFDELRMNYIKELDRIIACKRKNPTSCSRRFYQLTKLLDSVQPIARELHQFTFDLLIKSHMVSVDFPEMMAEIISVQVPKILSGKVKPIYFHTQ
# Summary of the method: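 Cell-based luciferase reporter: MDA-kb2, MMTV promoter (AR + GR response elements). 16 h compound exposure at 37C; ONE-Glo, 30 min RT, luminescence.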
# [17] = molecular target: Androgen receptor (Homo sapiens) (UniProt P10275); assay: qHTS assay to identify small molecule antagonists of the androgen receptor (AR) signaling pathway using the MDA cell line (AID 743042; note: potency is the fitted concentration of half-maximal effect; nearly all actives have a fitted effect of over 55% in size); conditions: MDA-kb2 AR-luc, MMTV luciferase, R1881 antagonist, 16 h; series mostly up to 70.3 µM
# Summary of the method: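 MDA-kb2 cells (human breast carcinoma, stably carrying an MMTV-luciferase reporter responsive to AR and GR) were plated at 3,000 cells/well and preincubated 5 hr at 37C, then given compound plus R1881 agonist for 16 h. ONE-Glo luminescence was read.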
SMILES,outcome [1],outcome [2],outcome [3],outcome [4],outcome [5],outcome [6],Potency [7],Potency [8],Potency [9],Potency [10],Potency [11],Potency [12],Potency [13],outcome [14],outcome [15],outcome [16],Potency [17]
O=C(O)CCl,inactive,inactive,inactive,inactive,inactive,inactive,inactive,inactive,inactive,inactive,inactive,,,,,,
CCC[N+]1(C)CCCCC1,inactive,inactive,inactive,inactive,inactive,,,inactive,inactive,inactive,inactive,inactive,,,,,
CCCC[n+]1ccccc1C,inactive,inactive,inactive,inactive,inactive,,,inactive,inactive,inactive,inactive,,inactive,,,,
Nc1ccccc1,inactive,inactive,inactive,inactive,inactive,inactive,inactive,inactive,inactive,inactive,inactive,,,inactive,,,
COP(=O)(OC)OC=C(Cl)Cl,inactive,inactive,inactive,inactive,inactive,,,9.44 µM (active) and inactive,11.9 µM (active) and inactive,inactive,inactive,inactive,13.3 µM (active) and inactive,,inactive,,
OCCOc1ccccc1,inactive,inactive,inactive,inactive,inactive,inactive,inactive,inactive,inactive,inactive,inactive,inactive,inactive,,,,
CCCCCC[n+]1ccccc1,inactive,inactive,inactive,inactive,inactive,,,,,55.5 µM (active) and 55.3 µM (active) and inactive,,inactive,,,,,
CC[N+](CC)(CC)CC,inactive,inactive,inactive,inactive,inactive,inactive,inactive,inactive,inactive,inactive,inactive,,,inactive,,,
Cc1cc(-c2ccc(N)c(C)c2)ccc1N,inactive,inactive,inactive,inactive,inactive,,,inactive,inactive and 34.3 µM (active),inactive,inactive,,inactive and 60.9 µM (active),inactive,,,
Nc1ccc(-c2ccc(N)c(Cl)c2)cc1Cl,inactive,inactive,inactive,inactive,inactive,,19.6 µM (active) and 11.5 µM (active) and 19.5 µM (active),54.5 µM (active),48.8 µM (active) and 28.6 µM (active) and 54.5 µM (active),inactive,inactive,,,,,,
CCCCn1cc[n+](C)c1,inactive,inactive,inactive,inactive,inactive,,,inactive,inactive,inactive,inactive,,inactive,,inactive,,
COCC(=O)N(c1c(C)cccc1C)C(C)C(=O)OC (stereo not drawn),inactive,inactive,inactive,inactive,inactive,,,inactive and 61 µM (active),inactive and 61 µM (active),inactive,inactive,,,,inactive,,
CCCCCCCCCCCCCC[P+](CCCCCC)(CCCCCC)CCCCCC,inactive,inactive,inactive,inactive,inactive,inactive,,13.7 µM (active) and 6.91 µM (active),7.73 µM (active) and 6.16 µM (active) and inactive,982 nM (active) and 3.92 µM (active) and 346 nM (active),,12.4 µM (active) and 11.1 µM (active),,,,,
C=CCOC(Cn1ccnc1)c1ccc(Cl)cc1Cl (stereo not drawn),inactive,inactive,inactive,inactive,inactive,inactive,inactive,11.9 µM (active) and 48.7 µM (active) and 13.7 µM (active),21.1 µM (active) and 27.4 µM (active) and 12.2 µM (active),inactive and 49.1 µM (active),inactive,inactive,,,,,
C[C@]12CCC(=O)C=C1CC[C@@H]1[C@@H]2CC[C@]2(C)C(=O)CC[C@@H]12,inactive,inactive,inactive,inactive,inactive,,,23.7 µM (active) and 27.3 µM (active),29.8 µM (active) and 47.7 µM (active) and 54.5 µM (active),inactive,inactive,inactive,,,inactive,,
O=C(O)c1ccccc1O,,inactive,,,,,,inactive,inactive,inactive,inactive,inactive,,,,,
CCCCCCCCCCn1cc[n+](C)c1,inactive,inactive,inactive,inactive,inactive,inactive,15.6 µM (active) and 39.1 µM (active),,,2.48 µM (active),872 nM (active) and 559 nM (active) and 193 nM (active),,,,inactive,,
CCNc1nc(Cl)nc(NCC)n1,inactive,inactive,inactive,inactive,inactive,inactive,inactive,inactive,inactive,inactive,inactive,inactive,,inactive,,,
Oc1cccc2cccnc12,inactive,inactive,inactive,inactive,inactive,,,,,,,inactive,,,,,
CCCCn1cc[n+](C)c1C,inactive,inactive,inactive,inactive,inactive,,,inactive,inactive,inactive,inactive,,,inactive,,,
O=[N+]([O-])O,inactive,inactive,inactive,inactive,inactive,inactive,inactive,inactive and 42.1 µM (active),inactive and 9.43 µM (active),inactive,inactive,,inactive and 29.8 µM (active),inactive,,,
CCn1cc[n+](C)c1C,inactive,inactive,inactive,inactive,inactive,,,inactive,inactive,inactive,inactive,,,,,,
CCCC[n+]1ccccc1,inactive,inactive,inactive,inactive,inactive,,,inactive,inactive,inactive,inactive,,inactive,,,,
O=C(O)c1nc(Cl)ccc1Cl,inactive,inactive,inactive,inactive,inactive,inactive,inactive,inactive,inactive,inactive,inactive,,,,,,
CCCC[n+]1cccc(C)c1,inactive,inactive,inactive,inactive,inactive,inactive,inactive,inactive,inactive,inactive,inactive,inactive,inactive,,,,
CCCCCCn1cc[n+](C)c1,inactive,inactive,inactive,inactive,inactive,,,,,,31.9 µM (active) [middle of 5 runs],inactive,,,,,
CC(=O)[O][Hg][c]1ccccc1,inactive,inactive,inactive,inactive,inactive,,,211 nM (active) and 271 nM (active) and 109 nM (active),376 nM (active) and 152 nM (active) and 122 nM (active),5.35 µM (active) and 1.37 µM (active) and 1.95 µM (active),5.31 µM (active) and 3.82 µM (active) and 3.06 µM (active),952 nM (active) and 485 nM (active) and 436 nM (active),,inactive,,inactive,2.98 µM (active) and 1.92 µM (active) and 2.17 µM (active)
